The structures appear in SMILES notation.

Composite z-score and z-score data for 10 compounds are collected here from PubChem BioAssay.

Test [1] deals with Human papillomavirus type 1a protein E7 (residues 44-93). Nature of the test: HPV1a E7 fragment binders on microarrays, primary screen, biochemical, small-molecule microarray, residues 44-93, 635 nm fluorescence (AID 1108).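 Note: E7 fragment applied at 1 µg/mL in TBST for 1 h at 4 C; score combines spot fluorescence with its signal to noise ratio.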 Particulars: small-molecule microarray binding, fluorescence 635 nm; higher = more signal.
Test [2] in a line: modulators of HCV replicon luciferase signal, primary screen, HCV replication inhibitor project, Huh7 cells, luciferase reporter (AID 1109).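 Note: huh7 hepatoma cells harbouring a luciferase neomycin HCV replicon reporter; luciferase luminescence as measure of HCV replicon replication; test concentration not given here.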 Particulars: 48 h, higher = more signal.
Test [3] has as its target Left-right determination factor 2 (Homo sapiens) (UniProt O00292). Nature of the test: LEFTY2 binders on small-molecule microarrays, primary screen, biochemical, small-molecule microarray, 635 nm fluorescence scan (AID 1110). Particulars: LEFTY2 binding, higher = more signal.
Test [4] addresses Calmodulin-1 (Homo sapiens) (UniProt P0DP23). As to the kind of experiment: CALM1 binders on microarrays, EGTA buffer, profiling panel, biochemical, small-molecule microarray, Cy5-labelled CALM1 (AID 1111).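 Note: labelled calmodulin applied in Tris saline Tween buffer holding calcium plus EGTA and DTT.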 Particulars: Cy5-CALM1 binding fluorescence, higher = more signal.
The target is the same in test [5]. Nature of the test: calcium-bound CALM1 binders on microarrays, profiling panel, artefact control for SMM control-protein annotation, biochemical, small-molecule microarray, Cy5-labelled CALM1, plus calcium (AID 1112).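 Note: score merges spot fluorescence with signal to noise from triplicate slides.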 Particulars: Cy5-CALM1 binding fluorescence, higher = more signal.
A short description of test [6]: small-molecule microarray binders of probe aWnt5a, primary screen, biochemical, biotinylated probe, 635/667 nm fluorescence (AID 1113).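 Note: score merges 667 nm fluorescence intensity with signal-to-noise per printed feature.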 Particulars: higher = more signal.
Test [7] can be described thus: small-molecule microarray binders of probe aShh, primary screen, biochemical, biotinylated probe, 635/667 nm fluorescence (AID 1114).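 Note: probe is biotin-labelled aShh protein from a stem cell growth factor screen; measures binding of labelled protein to compounds printed on the slide; score merges feature fluorescence at 667 nm with signal-to-noise.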 Particulars: higher = more signal.
The nature of test [8]: small-molecule microarray binders of probe aNog, primary screen, biochemical, biotinylated probe, 635/667 nm fluorescence (AID 1115).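 Note: probe is biotinylated aNog protein used at 0.15 µg/mL for 1 h at 4 C; z-score combines 667 nm fluorescence of each spot with its signal to noise.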 Particulars: higher = more signal.
In test [9] the target is Torsin-1A-interacting protein 1 (Homo sapiens) (UniProt Q5JTV8). Nature of the test: LAP1 binders from COS7 cell lysate, primary screen, small-molecule microarray, 635/667 nm fluorescence (AID 1116). Particulars: COS7-hLAP1 lysate binding, 635 nm fluorescence, higher = more signal.
Sequence of Torsin-1A-interacting protein 1 (Homo sapiens) (Q5JTV8 whole entry, looked up): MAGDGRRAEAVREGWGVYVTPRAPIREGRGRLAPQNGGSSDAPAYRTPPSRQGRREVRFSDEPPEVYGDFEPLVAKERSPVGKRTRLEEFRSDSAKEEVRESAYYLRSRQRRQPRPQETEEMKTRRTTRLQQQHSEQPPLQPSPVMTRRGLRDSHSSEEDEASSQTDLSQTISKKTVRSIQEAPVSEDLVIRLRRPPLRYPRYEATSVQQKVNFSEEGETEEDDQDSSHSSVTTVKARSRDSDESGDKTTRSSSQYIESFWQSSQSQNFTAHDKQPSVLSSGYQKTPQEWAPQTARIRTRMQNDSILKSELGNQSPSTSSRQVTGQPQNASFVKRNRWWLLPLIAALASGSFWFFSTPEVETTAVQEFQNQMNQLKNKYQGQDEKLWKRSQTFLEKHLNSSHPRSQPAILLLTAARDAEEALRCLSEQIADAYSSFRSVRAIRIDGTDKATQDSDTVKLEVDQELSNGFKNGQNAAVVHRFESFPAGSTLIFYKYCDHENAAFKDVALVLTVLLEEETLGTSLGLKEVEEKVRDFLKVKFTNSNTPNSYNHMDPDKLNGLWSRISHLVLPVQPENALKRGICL
Test [10] addresses Alpha-bungarotoxin (Bungarus multicinctus) (UniProt P60615). As to the kind of experiment: alpha-bungarotoxin binders on microarray, profiling panel, artefact control for SMM control protein annotation, biochemical, small-molecule microarray, Alexa647 label, 635/667 nm fluorescence (AID 1117). Particulars: alpha-BTX-A647 binding fluorescence, higher = more signal.

Sequence of Left-right determination factor 2 (Homo sapiens) (O00292 whole entry, looked up): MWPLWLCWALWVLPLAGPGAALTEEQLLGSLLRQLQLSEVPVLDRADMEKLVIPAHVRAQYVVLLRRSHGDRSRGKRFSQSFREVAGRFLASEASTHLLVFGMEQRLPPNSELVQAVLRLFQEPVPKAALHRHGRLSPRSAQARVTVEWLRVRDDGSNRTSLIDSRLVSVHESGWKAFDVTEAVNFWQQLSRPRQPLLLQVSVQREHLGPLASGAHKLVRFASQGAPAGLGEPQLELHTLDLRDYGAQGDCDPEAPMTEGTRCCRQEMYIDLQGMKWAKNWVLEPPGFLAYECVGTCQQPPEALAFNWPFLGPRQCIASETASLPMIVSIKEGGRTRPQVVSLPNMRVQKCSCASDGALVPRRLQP
Sequence of Alpha-bungarotoxin (Bungarus multicinctus) (P60615 whole entry, looked up): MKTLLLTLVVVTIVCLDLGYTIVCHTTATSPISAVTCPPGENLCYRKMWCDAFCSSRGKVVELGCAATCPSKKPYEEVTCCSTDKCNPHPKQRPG

For the compound `COC(=O)CC=C[C@@H](C)[C@@H](C=NOCC[C@@H]1C=C[C@H](OC(C)=O)[C@@H](COC(C)=O)O1)NS(=O)(=O)c1ccc(C)cc1`, the composite z-score in [1] was -0.0642; in test [3], 0.851; in [4], -0.879; in [5], -1.47; in [6] it was -0.0519; in test [7], 0.0141. For the same compound, the composite z-score is -0.429 in test [8], 0.164 in [9] and -0.0729 in test [10]. In addition, in [2], the z-score was -1.45.
Turning to `COCOc1ccc(Br)cc1C(=O)[C@@H]1O[C@H]1c1cccc(OC)c1`, the composite z-score in test [1] was -0.392; in test [3] it was 0.377; in test [4] it was -0.213; in test [5], -0.187; in [6] it was -0.148; in test [7], -0.136. The composite z-score was -0.0428 in test [8], 0.616 in test [9] and 0.187 in test [10]. The z-score in test [2] was -3.74.
Regarding `CO[C@@H]1C=CCC(=O)N2CCC[C@H]2C(=O)OC[C@@H](C)C(=O)OC[C@H]1C`, the composite z-score in test [1] was -0.291; in test [3], 0.837; in test [4], -0.759; in test [5], -1.02; in [6] it was -0.0896; in test [7], -0.0362. For the same compound, the composite z-score was -0.246 in test [8], -0.0837 in [9] and -0.276 in test [10]. In [2], the z-score was 0.189.
In the case of `O=C1CCCC(C2=CCCCC2=O)C1` (stereo not given), the composite z-score in test [1] was -0.281; in test [3], 0.524; in test [4], -0.732; in [5] it was -1.38; in test [6], -0.0548; in [7], 0.116. For the same compound, the composite z-score is -0.14 in test [8], 0.086 in test [9] and -0.19 in [10]. The z-score in [2] is -0.293.
For the compound `C[C@H](ON=C1[C@H]2CCn3c(=O)n(-c4ccccc4)c(=O)n3[C@H]2[C@H](O)[C@@H]2O[C@H]12)c1cn([C@H](CO)Cc2ccccc2)nn1`, the composite z-score in [1] is 0.345; in [3] it was 0.605; in test [4], 1.15; in [5] it was -0.444; in test [6] it was -0.0179; in test [7], -0.195. In addition, the results for the composite z-score in test [8], in test [9] and in test [10] were 0.0637, -0.168 and 0.104, respectively. The z-score in [2] is -2.91.
Turning to `Cc1cc2c(nc1C)CCCCN2CC(C)ON=C1[C@H]2CCn3c(=O)n(-c4ccccc4)c(=O)n3[C@H]2[C@H](O)[C@@H]2O[C@H]12` (stereo not given in full), the composite z-score in test [1] was -0.0964; in [3] it was 0.769; in test [4], -0.895; in [5], -1.2; in [6], 0.0839; in [7] it was 0.258. Moreover, the composite z-score in test [8] turned out to be 0.0531; in [9] it was 0.369; in test [10], 0.473. The z-score in test [2] was -4.63.
With `CCOC(=O)[C@H](Cc1ccccc1)NC(=O)CCC1CC(OC(=O)NCCc2ccc(F)cc2)CC2(CCCC(COC(=O)NCc3ccccc3)O2)O1` (stereo not given in full), the composite z-score in test [1] is 1.29; in test [3] it was 0.829; in test [4] it was 0.774; in test [5], -0.129; in test [6], -0.157; in test [7], 1.15. Further, the values for the composite z-score in test [8], in test [9] and in test [10] were -0.118, 0.601 and 0.154, respectively. For the same compound, the z-score in [2] was -0.929.
`COC(=O)[C@@H]1CC[C@H](C)[C@@H](c2ccc(C)cc2)N1C(=O)c1ccc(C=NOCC[C@@H]2C=C[C@H](OC(C)=O)[C@@H](COC(C)=O)O2)cc1`: the composite z-score in test [1] is 0.875; in test [3], 0.465; in [4], -0.0548; in [5], -0.141; in test [6], -0.0778; in test [7], -0.0553. Also, the composite z-score is -0.37 in test [8], 1.41 in [9] and 0.646 in test [10]. The z-score in [2] was -0.852.
Consider `CCOC(=O)[C@H](CC(C)C)NC(=O)CCC1CC(OC(=O)NCc2ccc3c(c2)OCO3)CC2(CCCC(COC(=O)NCC3CCCCC3)O2)O1` (stereo not given in full), for which the composite z-score is 1.39 in [1]; 0.894 in test [3]; -0.0184 in test [4]; -0.381 in test [5]; -0.0087 in test [6]; 0.131 in test [7]. The composite z-score was -0.367 in test [8], 0.711 in test [9] and 0.415 in test [10]. Moreover, the z-score in test [2] was -1.49.
`CC(C)=CCCC(C)=CCON=C1C[C@@H](O)[C@@H](O)[C@@H]2[C@@H]3C(=O)N(c4ccc(F)cc4F)C(=O)[C@@H]3CC[C@@H]12`: the composite z-score in test [1] is 0.15; in [3], 0.821; in test [4] it was -0.343; in test [5], 0.0144; in test [6], -0.169; in test [7], -0.0553. For the same compound, the composite z-score in [8] was -0.374; in test [9] it was 1; in test [10], 0.703. The z-score in test [2] is -1.08.
